Data taken from PubChem BioAssay AID1159580 (chemical genetic matrix, 2015).
Several values for one entry are separate records, joined by “and”; a condition that tells them apart may be missing. Equal entries are not always repeated. Out of some 5,500 compounds screened, about 2,000 (36%) were called active. Inconclusive results (about 18%) are left out. Cut-off read from the data, not from the text of the source: active = normalized growth mostly below about 0.91 (no sharp cut-off); inconclusive = no clear call, values can overlap the other calls; inactive = mostly above about 0.92. Some of the results follow.

Assay: chemical genetic growth profiling, strain panel (AID 1159580);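 note: tested at 20 µM; growth read once vehicle control cultures reached saturation at 30 °C; 1 = growth at the plate median or of vehicle wells; lower values mean less growth of the strain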
Conditions: S. cerevisiae deletion strains, growth OD

Measured: normalized growth

C[C@](N)(Cc1ccc(O)c(O)c1)C(=O)O
inactive: locus YAL013W, strain DEP1, stronger effect = lower value 0.962 | locus YAL021C, strain ccr4, stronger effect = lower value 0.999 | locus YAL026C, strain drs2, stronger effect = lower value 0.968 | locus YAL030W, strain snc1, stronger effect = lower value 0.967 | locus YBL061C, strain skt5, stronger effect = lower value 0.971 | locus YBR009C, strain hhf1, stronger effect = lower value 0.964 | locus YBR021W, strain FUR4, stronger effect = lower value 1.03 | locus YBR023C, strain chs3, stronger effect = lower value 0.957 | locus YBR171W, strain sec66, stronger effect = lower value 0.951 | locus YBR229C, strain ROT2, stronger effect = lower value 0.951 | locus YBR231C, strain swc5, stronger effect = lower value 0.974 | locus YBR279W, strain paf1, stronger effect = lower value 0.96 | locus YCL011C, strain gbp2, stronger effect = lower value 0.912 | locus YCL016C, strain dcc1, stronger effect = lower value 0.92 | locus YCL029C, strain bik1, stronger effect = lower value 0.995 | locus YCL061C, strain MRC1, stronger effect = lower value 0.966 | locus YCL069W, strain vba3, stronger effect = lower value 0.982 | locus YCR088W, strain abp1, stronger effect = lower value 0.991 | locus YDL005C, strain med2, stronger effect = lower value 0.991 | locus YDL035C, strain GPR1, stronger effect = lower value 0.91 | locus YDL040C, strain nat1, stronger effect = lower value 0.989 | locus YDL074C, strain BRE1, stronger effect = lower value 1.01 | locus YDL101C, strain DUN1, stronger effect = lower value 0.987 | locus YDL134C, strain PPH21, stronger effect = lower value 0.974 | locus YDL185W, strain tfp1, stronger effect = lower value 0.988 | locus YDL192W, strain arf1, stronger effect = lower value 0.974 | locus YDR001C, strain nth1, stronger effect = lower value 0.971 | locus YDR069C, strain doa4, stronger effect = lower value 0.936 | locus YDR101C, strain arx1, stronger effect = lower value 1.01 | locus YDR137W, strain rgp1, stronger effect = lower value 0.945 | locus YDR150W, strain NUM1, stronger effect = lower value 0.943 | locus YDR159W, strain sac3, stronger effect = lower value 1 | locus YDR162C, strain NBP2, stronger effect = lower value 0.911 | locus YDR195W, strain ref2 0.984 | locus YDR297W, strain sur2, stronger effect = lower value 0.963 | locus YDR318W, strain mcm21, stronger effect = lower value 0.993 | locus YDR334W, strain swr1, stronger effect = lower value 0.92 | locus YDR335W, strain msn5, stronger effect = lower value 0.961 | locus YDR388W, stronger effect = lower value 1.01 | locus YDR392W, strain spt3, stronger effect = lower value 0.886 | locus YDR502C, strain sam2, stronger effect = lower value 1 | locus YEL003W, strain gim4, stronger effect = lower value 0.992 | locus YEL037C, strain rad23, stronger effect = lower value 0.977 | locus YEL061C, strain CIN8 (second series), stronger effect = lower value 0.977 | locus YEL061C, strain CIN8, stronger effect = lower value 0.978 | locus YER015W, strain faa2, stronger effect = lower value 0.965 | locus YER016W, strain bim1, stronger effect = lower value 0.987 | locus YER110C, stronger effect = lower value 0.971 | locus YER111C, strain swi4, stronger effect = lower value 0.995 | locus YER155C, strain BEM2 (second series), stronger effect = lower value 0.986 | locus YER155C, strain BEM2, stronger effect = lower value 1.02 | locus YER167W, strain BCK2, stronger effect = lower value 0.961 | locus YFR010W, strain ubp6, stronger effect = lower value 0.939 | locus YGL078C, strain dbp3, stronger effect = lower value 0.984 | locus YGL086W, strain mad1, stronger effect = lower value 0.958 | locus YGL167C, strain pmr1, stronger effect = lower value 0.954 | locus YGL173C, strain kem1, stronger effect = lower value 0.941 | locus YGL227W, strain vid30, stronger effect = lower value 0.979 | locus YGL240W, strain doc1, stronger effect = lower value 0.998 | locus YGL248W, strain PDE1, stronger effect = lower value 0.958 | locus YGL253W, strain hxk2, stronger effect = lower value 0.981 | locus YGR078C, strain PAC10, stronger effect = lower value 0.907 | locus YGR135W, strain pre9, stronger effect = lower value 0.973 | locus YGR229C, strain SMI1, stronger effect = lower value 0.917 | locus YGR252W, strain gcn5, stronger effect = lower value 0.908 | locus YHR013C, strain ard1, stronger effect = lower value 0.894 | locus YHR027C, strain rpn1, stronger effect = lower value 0.95 | locus YHR030C, strain SLT2, stronger effect = lower value 0.981 and 1.04 | locus YHR079C, strain IRE1 (second series), stronger effect = lower value 1 | locus YHR079C, strain IRE1, stronger effect = lower value 1.05 | locus YHR094C, strain hxt1, stronger effect = lower value 0.999 | locus YHR129C, strain ARP1, stronger effect = lower value 0.985 | locus YHR142W, strain chs7, stronger effect = lower value 0.913 | locus YHR200W, strain rpn10, stronger effect = lower value 0.981 | locus YIL066C, strain RNR3, stronger effect = lower value 0.882 | locus YIL073C, strain SPO22, stronger effect = lower value 0.793 | locus YIL125W, strain kgd1, stronger effect = lower value 0.99 | locus YIR030C, strain dcg1, stronger effect = lower value 0.987 | locus YJL092W, strain hpr5, stronger effect = lower value 0.966 | locus YJL095W, strain BCK1 (second series), stronger effect = lower value 0.965 | locus YJL095W, strain BCK1, stronger effect = lower value 1.02 | locus YJL115W, strain asf1, stronger effect = lower value 0.953 | locus YJL129C, strain trk1, stronger effect = lower value 0.973 | locus YJL134W, strain LCB3, stronger effect = lower value 0.976 | locus YJL154C, strain vps35, stronger effect = lower value 0.974 | locus YJL164C, strain tpk1, stronger effect = lower value 0.979 | locus YJL166W, strain qcr8, stronger effect = lower value 0.927 | locus YJL168C, strain set2, stronger effect = lower value 0.995 | locus YJL187C, strain SWE1 (second series), stronger effect = lower value 0.985 | locus YJL187C, strain SWE1, stronger effect = lower value 0.978 | locus YJR043C, strain POL32, stronger effect = lower value 0.967 | locus YJR066W, strain TOR1, stronger effect = lower value 0.99
